The results in this text go back to PubChem BioAssay AID540255 (Broad Institute, 2011).

The assay is described as follows: H4 neuroglioma control reporter inhibition, dose response, counter-screen for prion reporter project, cell-based, plate reader, dry powder samples (AID 540255). Background: A counterscreen serves to expose hits that act by an unwanted route or on another target.

Molecules are shown by their SMILES. Entries with a potency or affinity are not part of this list. Records with an inconclusive call do not appear. The source made the active and inactive calls. The rule behind the calls is not given here.

For `COc1ccc(N=CC2=C(O)c3ccccc3C2=O)c(OC)c1`, the outcome was inactive.
As for `Cc1cccc(C(=O)O/N=C(\N)c2ccccn2)c1`, the entry is “inactive”.
